Screening data from PubChem BioAssay.
Hits are enriched below; roughly 2.4% of the tested compounds scored in any of these assays.
SENP6 inh: SENP6 protease inhibition | actives 1.8% (n = 330,000) | inhibition, % at 10 µM | Recombinant SENP6 catalytic domain, aminoluciferin luminescence;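 active means inhibition above about 50% at the single tested dose, limit read from the data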;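 further: plate controls were DMSO wells with enzyme for no effect and DMSO wells lacking enzyme for full effect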
Platelet DG rel: platelet dense granule release activity; AID 1663; inhibition, %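 (compounds screened at 7.5 µM in platelet-rich plasma)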; human platelet-rich plasma, SFLLRN dense granule ATP release, luminescence; actives 0.22% (n = 300,000);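 active means mean replicate score, as percent of positive control, at or above 50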
SENP8 block-1: blocks human SENP8 cleavage of Nedd8 substrate; Q96LD8; recombinant SENP8, Nedd8 substrate fluorescence; inhibition, % at 20 µM; actives 0.64% (n = 360,000); in the data active means inhibition mostly above about 40%, no sharp cut-off; inactive means mostly below about 27%
Target sequence (Q96LD8 whole entry, looked up): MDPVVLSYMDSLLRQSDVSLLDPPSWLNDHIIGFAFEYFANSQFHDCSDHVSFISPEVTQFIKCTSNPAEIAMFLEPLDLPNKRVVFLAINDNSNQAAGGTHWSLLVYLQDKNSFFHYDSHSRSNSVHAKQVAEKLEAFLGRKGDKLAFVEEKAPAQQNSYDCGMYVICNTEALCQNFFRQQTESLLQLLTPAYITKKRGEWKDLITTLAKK
SENP8 block-2: inhibitors of human SENP8 protease; Q96LD8; inhibition, % at 10 µM; actives 1.2% (n = 330,000); AID 2540; purified SENP8, Z-RLRGG-aminoluciferin cleavage, luminescence; in the data active means inhibition above about 50%
SENP7 block: SENP7 protease inhibition; Q9BQF6; actives 1.5% (n = 330,000); recombinant SENP7, Z-RLRGG-aminoluciferin luminescence, 40 min; AID 434973; inhibition, % at 5 µM;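 active means inhibition above about 50% at the single test dose, limit read from the data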;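 further: plate controls were DMSO with enzyme for no effect and no enzyme buffer wells for full effect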
SENP8 confirm: human SENP8 inhibition, confirmed. AID 488912. inhibition, % at 12.5 µM. Recombinant SENP8, Z-RLRGG-aminoluciferin luminescence, 60 min. actives 40% (n = 6,200). shares compounds with SENP7 block;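 active means mean inhibition across replicates above about 50%, limit read from the data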
SENP6 confirm: confirmation of human SENP6 protease inhibitors; shares compounds with SENP7 block; recombinant SENP6, Z-RLRGG-aminoluciferin luminescence; actives 58% (n = 6,200); inhibition, % at 12.5 µM; AID 488915
SENP7 confirm: human SENP7 inhibition, confirmed; shares compounds with SENP7 block; recombinant SENP7, Z-RLRGG-aminoluciferin luminescence, 40 min; inhibition, % at 12.5 µM; actives 69% (n = 6,200)
Casp3 select: inhibits human caspase-3 in SENP selectivity test. shares compounds with SENP7 block. purified caspase-3, Z-DEVD-aminoluciferin luminescence, 60 min. inhibition, % at 12.5 µM. actives 60% (n = 6,200). AID 488918;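 active means mean inhibition above about 50%, limit read from the data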;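 further: plate controls were enzyme with DMSO for no effect and wells without caspase-3 for full effect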
Target sequence (P42574 28-227 limits assumed): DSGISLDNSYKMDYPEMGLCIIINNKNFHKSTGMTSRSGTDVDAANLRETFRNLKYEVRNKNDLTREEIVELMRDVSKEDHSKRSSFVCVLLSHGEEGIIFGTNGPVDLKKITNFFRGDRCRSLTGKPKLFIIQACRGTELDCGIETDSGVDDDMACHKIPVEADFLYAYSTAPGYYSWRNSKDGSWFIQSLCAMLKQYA
Luc interf: luminescence interference (SENP counter-screen); shares compounds with SENP7 block; Pre-incubated SENP8/Z-RLRGG-aminoluciferin, luciferase luminescence interference; inhibition, % at 12.5 µM; actives 39% (n = 6,200); AID 488919;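 active means mean inhibition above about 50% when retested at one dose, limit read from the data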;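 further: plate controls were DMSO wells with completed reaction for no effect and substrate without enzyme for full effect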
An asterisk follows results filed as active; nt = not tested or not shown.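 How the source made its calls, unless noted: active means mean inhibition above about 50% in the one-dose retest (limit read from the data); inactive means the rest.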

SMILES	SENP6 inh	Platelet DG rel	SENP8 block-1	SENP8 block-2	SENP7 block	SENP8 confirm	SENP6 confirm	SENP7 confirm	Casp3 select	Luc interf
COc1ccc(NC(=S)Nc2cccc3cnccc23)cc1	88.3*	12.0	-30.7	-7.2	66.6*	10.9	39.5	21.7	6.7	4.3
COc1ccccc1CN1CC(C(=O)N2CCC(C(=O)c3ccccc3)CC2)CCC1=O (stereo not given)	-14.6	3.5	7.3	1.9	4.4	nt	nt	nt	nt	nt
Oc1ccc(N=Nc2n[nH]c(-c3ccc(Br)cc3)n2)cc1	nt	4.2	23.6	nt	nt	nt	nt	nt	nt	nt
O=C(Nc1cccc(O)c1)c1cc(-c2ccco2)on1	92.1*	25.3	6.0	84.4*	-1.5	90.1*	90.7*	98.5*	90.1*	89.5*
COc1ccc(CCC(=O)Nc2c(-c3ccc(N(C)C)cc3)[nH][nH]c2=O)cc1	nt	nt	-358.2	nt	nt	nt	nt	nt	nt	nt
Cc1cc(C)n2nc(C(=O)OCC(=O)Nc3ccc(F)cc3F)nc2n1	-0.7	0.9	5.4	-0.6	0.1	nt	nt	nt	nt	nt
CCc1cc(C(=O)NNC(=S)Nc2ccccc2C)cs1	59.9*	-4.5	13.1	35.5	28.0	32.6	30.0	19.0	13.7	38.4
COc1ccccc1NC(=O)c1cccc(N2C(=O)C3C4C=CC(C4)C3C2=O)c1 (stereo not given)	-8.8	2.2	17.0	3.7	-5.0	nt	nt	nt	nt	nt
O=C(Nc1cccc(Cl)c1)c1ccc2ncsc2c1	56.6*	8.5	9.1	48.9	62.1*	60.1*	59.6*	86.1*	51.3*	67.7*
CCCCN1C(C)=CC(=C2C(=O)c3ccccc3C2=O)C=C1C	60.2*	11.4	21.7	46.3	5.4	61.1*	60.3*	80.8*	84.7*	-1.2
CC(=O)Nc1cccc(C(=O)OCC(=O)c2ccccc2Cl)c1	-3.1	7.5	13.2	46.7	61.4*	72.2*	38.8	89.2*	69.9*	73.6*
CC1(C(=O)NCc2ccccc2)CN(S(C)(=O)=O)CC(=O)N1C1CCN(Cc2ccccc2)CC1 (stereo not given)	nt	nt	15.4	nt	nt	nt	nt	nt	nt	nt
COCCCNC(=O)C[C@@H]1C[C@@]2(C(=O)OC)CCCCC=C2N(Cc2ccc(Cl)cc2Cl)C1=O	nt	nt	14.4	nt	nt	nt	nt	nt	nt	nt
COc1ccc(/C=N/Nc2ccc(C(=O)O)cc2)cc1Br	95.0*	68.1*	-330.3	97.2*	100.1*	98.9*	99.5*	102.0*	97.9*	97.8*
CCCN1CCN(C(=O)c2noc3c2COc2ccc(C)cc2-3)CC1	40.3	5.4	-109.9	29.3	10.7	nt	nt	nt	nt	nt
CSc1ccc(NC(=O)Nc2cccn(Cc3ccccc3F)c2=O)cc1	63.4*	3.9	-189.5	43.6	49.2	20.8	9.3	43.0	26.2	-2.3
COc1ccccc1N1CCN(C2CCCN(C(=O)Cn3cccn3)C2)CC1 (stereo not given)	3.9	1.3	1.4	3.8	-2.6	nt	nt	nt	nt	nt
O=C(N/N=C/c1ccc(-c2ccccc2C(=O)O)o1)c1cccs1	50.7*	15.1	-307.1	21.4	18.9	40.6	32.1	63.8*	73.0*	20.3
Cc1cccc(C)c1NC(=O)C(CCc1ccccc1)n1c(=O)c(-c2ccccc2)nc2ccccc21 (stereo not given)	nt	nt	-324.1	nt	nt	nt	nt	nt	nt	nt
CCOC(=O)/C=C(\C)N1N=C(c2ccccc2)CC1c1ccccc1 (stereo not given)	51.9*	13.0	-98.3	20.8	20.5	9.1	35.3	75.4*	29.2	27.5
CCCCSC(=O)Nc1ccccc1	79.6*	4.8	24.9	51.9*	71.1*	48.2	72.9*	89.9*	65.3*	54.9*
O=C(Nc1ccc(-c2n[nH]c(=S)o2)cc1)c1ccccc1Br	80.0*	5.3	-154.4	48.9	19.5	57.4*	53.7*	79.6*	73.7*	61.9*
O=C(O)c1ccc(Cl)cc1Nc1nc2cc(Cl)ccc2o1	nt	-5.0	-83.8	nt	nt	nt	nt	nt	nt	nt
O=C(NNS(=O)(=O)c1ccc(Br)cc1)c1cccs1	5.0	3.2	15.4	1.1	-6.8	nt	nt	nt	nt	nt
